Source: PubChem (The Scripps Research Institute Molecular Screening Center)
GPR151 ag: activates the human receptor GPR151. PathHunter beta-arrestin GPR151 cells, luminescence. Q8TDV0. activation, % at 11.2 µM. 650,000 tested, 1% active; in the data active = activation above about 4.9%;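 also: 0% = median of compound wells and 100% = cells with positive control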
FBW7 activator: activators of human E3 ligase FBW7; AlphaScreen FBW7–phospho-cyclin E peptide binding, activator screen; normalized activity (activation), % at 26.1 µM; 650,000 tested, 0.13% active; AID 1259310; in the data active = normalized activity above about 1.9%;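 also: purified mutant Fbw7 with reduced substrate affinity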
TEAD-YAP inh: TEAD-YAP interaction inhibition; AID 1259422; 640,000 tested, 1.4% active; inhibition, % at 9.12 µM; HEK-TIYL cells, TEAD-Gal4/YAP UAS-luciferase luminescence; in the data active = inhibition above about 32%;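 also: 0% = median of test compound wells and 100% = reference inhibitor wells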
MITF inh: inhibitors of human MITF | O75030 | AlphaScreen MITF homodimerization, bead proximity signal | inhibition, % at 2.6 µM | 650,000 tested, 0.91% active | AID 1259374; in the data active = inhibition above about 50%;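 also: 0% = vehicle wells with protein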
Target sequence (O75030 whole entry, looked up): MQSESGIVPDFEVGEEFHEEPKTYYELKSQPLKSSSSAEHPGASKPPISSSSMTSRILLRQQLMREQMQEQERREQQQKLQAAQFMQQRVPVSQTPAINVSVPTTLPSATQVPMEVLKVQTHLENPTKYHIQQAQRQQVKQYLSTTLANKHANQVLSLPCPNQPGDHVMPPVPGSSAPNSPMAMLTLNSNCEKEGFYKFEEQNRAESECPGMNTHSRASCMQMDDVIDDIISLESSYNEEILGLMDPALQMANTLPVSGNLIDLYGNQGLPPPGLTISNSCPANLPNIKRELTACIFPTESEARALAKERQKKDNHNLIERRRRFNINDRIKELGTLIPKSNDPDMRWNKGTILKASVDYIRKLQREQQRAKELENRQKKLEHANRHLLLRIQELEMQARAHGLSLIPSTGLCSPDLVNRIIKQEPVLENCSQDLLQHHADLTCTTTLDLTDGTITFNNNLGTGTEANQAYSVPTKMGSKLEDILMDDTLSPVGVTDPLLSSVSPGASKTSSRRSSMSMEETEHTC
An asterisk follows results filed as active. Compounds with a hit are over-represented: about 3.4% of the library has one in this group of screens.

For Cc1ccc([N+](=O)[O-])cc1N(CC(=O)N1CCC(Cc2ccccc2)CC1)S(C)(=O)=O the results were GPR151 ag 2, FBW7 activator 0, TEAD-YAP inh 7 and MITF inh inactive.
c1ccc(Nc2nc(NCCN3CCOCC3)c3ncn(-c4ccsc4)c3n2)cc1 was read as GPR151 ag 1, FBW7 activator 0, TEAD-YAP inh 55* and MITF inh -1.
For O=C1OC(c2ccccc2F)=N/C1=C\c1ccc(I)cc1 the results were GPR151 ag -1, FBW7 activator 0, TEAD-YAP inh 7 and MITF inh -13.
Screening Cc1csc(NC(=O)NC2CC(=O)N(c3ccccc3)C2)n1 (stereo not given) returned GPR151 ag 1, FBW7 activator 0, TEAD-YAP inh 1 and MITF inh 7.
`COc1cc(NC(=O)c2cccc(-c3cccc(N)c3)n2)cc(OC)c1OC` gave GPR151 ag 3, FBW7 activator 0, TEAD-YAP inh 34* and MITF inh -1.
For CCOc1ccc(NC(=O)C2=C(C)NC(=O)NC2c2ccc(C)cc2)cc1 (stereo not given) the results were GPR151 ag -1, FBW7 activator 0, TEAD-YAP inh 33* and MITF inh -17.
`O=C1c2ccc(O)c(O)c2C(=O)c2c(O)ccc(O)c21` gave GPR151 ag 2, FBW7 activator 1, TEAD-YAP inh 2 and MITF inh 66*.
O=C1CCCN1CCCNc1nc(Nc2ccncc2)nc2c1ncn2-c1ccsc1 was read as GPR151 ag -2, FBW7 activator 0, TEAD-YAP inh 60* and MITF inh -2.
`Cc1nc(-c2ccc(NC(=O)c3cc4cc(Br)cc(Br)c4oc3=O)cc2)cs1` gave GPR151 ag 0, FBW7 activator 1, TEAD-YAP inh 4 and MITF inh 0.
For O=C(c1cc(COc2ccc3ncccc3c2)on1)N1CCCC(O)C1 (stereo not given) the results were GPR151 ag 0, FBW7 activator 0, TEAD-YAP inh 10 and MITF inh 5.
`Cc1sc(NC(=O)CN(C(=O)c2ccccc2)C2CCCC2)c(C(N)=O)c1C` gave GPR151 ag -1, FBW7 activator 0, TEAD-YAP inh 41* and MITF inh 11.
Screening O=C1/C(=C\N(C(=O)c2ccccc2)c2ccccc2)Sc2ccccc21 returned GPR151 ag -3, FBW7 activator 0, TEAD-YAP inh 3 and MITF inh -1.
Screening Cc1ccccc1N=Cc1sc2ccccc2c1O returned GPR151 ag -1, FBW7 activator 0, TEAD-YAP inh 53* and MITF inh -5.
For CCOc1ccc(/C=C/C(=O)Nc2ccccc2F)cc1 the results were GPR151 ag -9, FBW7 activator 0, TEAD-YAP inh 91* and MITF inh -2.
For CCOc1cccc(OCCCNC(C)CC)c1 (stereo not given) the results were GPR151 ag 0, FBW7 activator 0, TEAD-YAP inh 1 and MITF inh 19.
O=C(Cc1c(F)cccc1Cl)N1CCC(c2ccncc2)CC1 was read as GPR151 ag 0, FBW7 activator 0, TEAD-YAP inh 42* and MITF inh 15.
Screening CC1CCC(=NNC(=O)c2ccc(Cl)cc2)CC1 (stereo not given) returned GPR151 ag 0, FBW7 activator 0, TEAD-YAP inh -29 and MITF inh 2.
For CC(=O)NC1=NC(=O)/C(=C/c2cc(C)n(-c3ccc4c(c3)OCO4)c2C)S1 the results were GPR151 ag 0, FBW7 activator 0, TEAD-YAP inh 4 and MITF inh 2.
For CN(C)C=Nc1ccc(S(=O)(=O)Nc2ncccn2)cc1 the results were GPR151 ag -1, FBW7 activator 0, TEAD-YAP inh -2 and MITF inh 12.
For CCN(CC)c1ccc(/C=C(/C#N)C(=O)Nc2ccc(O)cc2)cc1 the results were GPR151 ag 0, FBW7 activator 0, TEAD-YAP inh 40* and MITF inh 17.
Screening CC(=O)N(/C=C1\Sc2ccccc2C1=O)c1ccc(C)c(C)c1 returned GPR151 ag -3, FBW7 activator 0, TEAD-YAP inh 86* and MITF inh 4.
For Cc1nn(C)cc1-c1nc2cnccn2c1NCC1CCCO1 (stereo not given) the results were GPR151 ag 0, FBW7 activator 1, TEAD-YAP inh -2 and MITF inh 14.
c1ccc(-n2cnc3c(NC4CC4)nc(Nc4cnccn4)nc32)cc1 was read as GPR151 ag 2, FBW7 activator 0, TEAD-YAP inh 51* and MITF inh 2.
For CCOC(=O)c1[nH]c(C)c(C(=O)Nc2ccccc2SC)c1C the results were GPR151 ag 1, FBW7 activator 0, TEAD-YAP inh 52* and MITF inh -3.
For O=C(CC1CCOCC1)Nc1cc(Cl)ccc1Cl the results were GPR151 ag 0, FBW7 activator 0, TEAD-YAP inh 7 and MITF inh 12.
For Cn1c(C(=O)O)c(CC(=O)Nc2ccc3c(c2)OCCO3)c2ccccc21 the results were GPR151 ag -1, FBW7 activator 0, TEAD-YAP inh 35* and MITF inh 21.
`CCOc1ccc(/C=C/C(=O)Nc2ccccc2)cc1` gave GPR151 ag -9, FBW7 activator 0, TEAD-YAP inh 51* and MITF inh 2.
`CCC(C)CNC(=O)C1CCN(C2CCN(Cc3cccc(C)n3)CC2)CC1` (stereo not given) gave GPR151 ag 3, FBW7 activator 1, TEAD-YAP inh 7 and MITF inh -6.
Screening COc1ccc(C2C(C(=O)OC(C)C)=C(C)NC3=C2C(=O)CC(C)(C)C3)c(OC)c1OC (stereo not given) returned GPR151 ag 1, FBW7 activator 0, TEAD-YAP inh -7 and MITF inh -6.
`Cc1nc(CN(C)C(=O)c2cc(COc3ccc4ncccc4c3)on2)cs1` gave GPR151 ag 3, FBW7 activator 0, TEAD-YAP inh 37* and MITF inh 3.
For CSCC(=O)NC1CCCc2c1cnn2-c1ccc(F)cc1F (stereo not given) the results were GPR151 ag 1, FBW7 activator 0, TEAD-YAP inh 5 and MITF inh -1.
`CCN(CC)S(=O)(=O)c1cccc(C(=O)Nc2ccc(O)cc2)c1` gave GPR151 ag -2, FBW7 activator 0, TEAD-YAP inh 48* and MITF inh 5.
`Cc1cc(NNC(=O)c2ccccc2Cl)c2cccc(C)c2n1` gave GPR151 ag 0, FBW7 activator 0, TEAD-YAP inh 40* and MITF inh -11.
Screening CC(=O)Nc1cccc2c1C(=O)c1cccc(NC(C)=O)c1C2=O returned GPR151 ag -1, FBW7 activator 0, TEAD-YAP inh 3 and MITF inh -9.
CN(Cc1ccccc1)C(=O)c1cc(COc2cccc3cnccc23)on1 was read as GPR151 ag -3, FBW7 activator 0, TEAD-YAP inh 33* and MITF inh 12.
